The values that follow come from PubChem BioAssay (NCATS).

Molecules are shown by their SMILES. Inconclusive results are not listed. The list shows a part of the results. Activity calls are given as the source filed them. Unless noted, calls come from the whole dose curve; as a rule, active = well fitted curve in the direction sought with a large enough effect; inconclusive = small, poorly fitted or top-dose-only effect, or another doubt; inactive = no such curve, though single readings can be large; an effect the other way counts as inactive or inconclusive.

Assay [1] has as its target Flap endonuclease 1 (Homo sapiens) (UniProt P39748). Nature of the assay: qHTS Assay for the Inhibitors of FEN1: Confirmatory Assay for Cherry-picked Compounds (AID 720498). Note: potency is the fitted concentration of half-maximal effect; nearly all actives have a fitted effect of over 60% in size. To be noted: FEN1 flap cleavage, TAMRA/BHQ2 fluorogenic DNA substrate. In a few lines: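 FEN1 at 10 nM was preincubated with compound for 15 min at room temperature, then 50 nM (final) double-flap DNA substrate was added. TAMRA fluorescence released from the BHQ-2-quenched flap was read at 0 and 15 min (ex 525/em 598 nm).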
In general terms: In qHTS, concentration-response curves come from the screen itself.

Assay [2] has as its target Calcium and integrin-binding protein 1 (Homo sapiens) (UniProt Q99828). As to the kind of experiment: Primary qHTS for Identification of Calcium Integrin Binding Protein 1 (CIB1) Competitor (AID 1508620).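 Note: GST tagged CIB1 binding a fluorescein labelled alphaIIb integrin peptide tracer; top concentration of the series differs between compounds; % is set by controls: 0 for no effect and ±100 for the full control effect.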 Particulars: CIB1-GST / FITC-alphaIIb peptide fluorescence polarization; series mostly up to 114 µM. The procedure, abridged:
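Fluorescence polarization competition: GST-tagged CIB1 (1 uM final) preincubated with compound 15 min at room temperature, then FITC-labelled alphaIIb peptide (100 nM final) added. After 15 min at room temperature, polarization read at Ex 480/Em 540.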

Assay [3] concerns the target Ubiquitin carboxyl-terminal hydrolase 2 (Homo sapiens) (UniProt O75604). Nature of the assay: qHTS for Inhibitors of Ubiquitin-specific Protease USP2a Using CHOP2 as the Reporter: K484 Substrate (AID 652173).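 Note: cleavage of internally quenched K48 di-ubiquitin substrate measured as rising fluorescence over time; potency is the fitted concentration of half-maximal effect; nearly all actives have a fitted effect of over 70% in size.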 To be noted: USP2 cleavage of DiUb K48 IQF substrate, fluorescence; series mostly up to 57.5 µM. The procedure, abridged:
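USP2 (dispensed at 5 nM) was pinned with compounds, then DiUb K48 internally quenched fluorescent substrate (dispensed at 100 nM) was added. The buffer was 20 mM Tris pH 8, 2 mM beta-mercaptoethanol and 0.05% CHAPS. Cleavage was read kinetically as rising fluorescence, Ex 525/Em 598.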

Assay [4] is described as follows: qHTS profiling for inhibitors of Plasmodium falciparum (3D7) proliferation (AID 743322).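 Note: infected erythrocytes exposed to compound for 72 h before lysis; 100% = DMSO vehicle wells and 0% = 0.29 µM artemisinin.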 To be noted: P. falciparum 3D7 proliferation; at 28.7 µM (top of the series). The procedure, abridged:
(§1)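 Erythrocytes infected with P. falciparum (0.3% parasitemia, 2.5% hematocrit) incubated with compounds 72 h at 37 C, 5% CO2. Lysis with saponin/Triton buffer containing SYBR Green I, overnight at room temperature in the dark; DNA fluorescence (485/535 nm) normalised to 0.29 uM artemisinin and DMSO.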

Assay [5] in a line: qHTS profiling for inhibitors of Plasmodium falciparum (HB3) proliferation (AID 743324).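 Note: 100% = DMSO vehicle wells and 0% = artemisinin-treated control wells.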 To be noted: Plasmodium falciparum HB3 blood-stage proliferation; at 28.7 µM (top of the series). The procedure, abridged: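 P. falciparum HB3 grown in erythrocytes (0.3% parasitemia, 2.5% hematocrit final) with compound for 72 h at 37 C, 5% CO2. Parasite DNA detected by SYBR Green after saponin/triton lysis overnight; normalized to 0.29 uM artemisinin and DMSO.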

A short description of assay [6]: Counterscreen qHTS for small molecule stabilizers of the endoplasmic reticulum resident proteome: GLuc-NoTag assay (AID 1508627).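 For activity change, negative = inhibition: 0% = thapsigargin alone and -100% = DMSO vehicle control.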 Note: potency is the fitted concentration of half-maximal effect. To be noted: Gaussia luciferase NoTag secretion counterscreen, luminescence, thapsigargin 100 nM for final 4 h; series mostly up to 76.4 µM. The procedure, abridged:
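SH-SY5Y cells stably expressing constitutively secreted GLuc without SERCaMP tag, exposed to compound for 19 hr, then to 100 nM thapsigargin for 4 hr at 37C. Medium luciferase was read by coelenterazine luminescence without lysis.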
For orientation: The purpose of a counterscreen is to sort out artefacts and off-target activity.

A short description of assay [7]: qHTS profiling of the MIPE4 collection as inhibitors of Plasmodium falciparum (3D7) proliferation (AID 743344; call rule not given here;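 note: scaled between DMSO vehicle wells and 0.29 µM artemisinin as full inhibition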). Particulars: P. falciparum 3D7 in erythrocytes, SYBR Green DNA fluorescence, 72 h; at 28.5 µM (top of the series). In a few lines:
as §1

The nature of assay [8]: qHTS profiling of the MIPE4 collection as inhibitors of Plasmodium falciparum (DD2) proliferation (AID 743345; call rule not given here). Particulars: P. falciparum Dd2 in erythrocytes, SYBR Green DNA, 72 h; at 28.5 µM (top of the series). The procedure, abridged: as §1
A short description of assay [9]: qHTS profiling of the MIPE4 collection as inhibitors of Plasmodium falciparum (DD2) proliferation (Rep 2) (AID 743346; call rule not given here). To be noted: P. falciparum Dd2 in erythrocytes, SYBR Green DNA, 72 h; at 28.5 µM (top of the series). The procedure, abridged:
as §1

A short description of assay [10]: qHTS profiling of the MIPE4 collection as inhibitors of Plasmodium falciparum (HB3) proliferation (AID 743347; call rule not given here;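 note: plate controls were DMSO vehicle wells for no effect and artemisinin wells for full effect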). To be noted: P. falciparum HB3 in erythrocytes, SYBR Green DNA, 72 h; at 28.5 µM (top of the series). The procedure, abridged: as §1
Assay [11] is described as follows: Confirmatory qHTS for small molecule stabilizers of the endoplasmic reticulum resident proteome: Secreted ER Calcium Modulated Protein (SERCaMP) assay (AID 1508628). Note: % is set by controls: 0 for no effect and ±100 for the full control effect; nearly all actives have a fitted effect of over 40% in size. To be noted: SERCaMP secreted luciferase ER calcium/proteostasis reporter; series mostly up to 76.3 µM. In a few lines: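 SH-SY5Y cells stably expressing GLuc-SERCaMP, treated 16 h with compound (primary 1.53, 7.67, 38.3 uM; confirmation 11 concentrations, up to 76.6 uM), then 100 nM thapsigargin for 4 h. Secreted Gaussia luciferase in medium read by coelenterazine luminescence.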

Assay [12] is described as follows: Cell Viability qHTS for small molecule stabilizers of the endoplasmic reticulum resident proteome (AID 1508629).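 Note: human SH-SY5Y neuroblastoma cells carrying the GLuc-SERCaMP reporter; compound exposure about 46 h in total before the viability read; % is set by controls: 0 for no effect and ±100 for the full control effect.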 To be noted: cell viability counter-screen, 100 nM thapsigargin for final 4 h.

Ubiquitin carboxyl-terminal hydrolase 2 (Homo sapiens), sequence (O75604 whole entry, looked up): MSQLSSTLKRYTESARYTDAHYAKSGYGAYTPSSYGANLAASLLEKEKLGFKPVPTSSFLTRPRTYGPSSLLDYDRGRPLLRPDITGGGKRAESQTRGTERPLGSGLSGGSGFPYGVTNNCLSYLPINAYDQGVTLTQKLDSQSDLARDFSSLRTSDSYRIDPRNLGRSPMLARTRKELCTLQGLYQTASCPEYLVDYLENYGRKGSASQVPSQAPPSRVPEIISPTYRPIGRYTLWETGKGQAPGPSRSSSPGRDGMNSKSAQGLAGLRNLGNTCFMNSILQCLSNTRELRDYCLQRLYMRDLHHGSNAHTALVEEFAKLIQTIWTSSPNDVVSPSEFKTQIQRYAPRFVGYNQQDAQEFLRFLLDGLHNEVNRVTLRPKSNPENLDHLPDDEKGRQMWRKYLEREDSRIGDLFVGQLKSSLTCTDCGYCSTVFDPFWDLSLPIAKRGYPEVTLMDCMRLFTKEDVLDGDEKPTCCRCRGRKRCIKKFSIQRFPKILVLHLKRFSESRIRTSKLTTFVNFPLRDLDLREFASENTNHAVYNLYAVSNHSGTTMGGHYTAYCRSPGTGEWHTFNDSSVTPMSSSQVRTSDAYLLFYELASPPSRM
Calcium and integrin-binding protein 1 (Homo sapiens), sequence (Q99828 whole entry, looked up): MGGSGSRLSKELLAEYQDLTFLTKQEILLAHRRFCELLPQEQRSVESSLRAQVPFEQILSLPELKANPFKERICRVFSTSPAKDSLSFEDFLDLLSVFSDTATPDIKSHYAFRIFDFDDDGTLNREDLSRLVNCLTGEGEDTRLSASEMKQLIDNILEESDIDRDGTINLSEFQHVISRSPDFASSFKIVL
Flap endonuclease 1 (Homo sapiens), sequence (P39748 whole entry, looked up): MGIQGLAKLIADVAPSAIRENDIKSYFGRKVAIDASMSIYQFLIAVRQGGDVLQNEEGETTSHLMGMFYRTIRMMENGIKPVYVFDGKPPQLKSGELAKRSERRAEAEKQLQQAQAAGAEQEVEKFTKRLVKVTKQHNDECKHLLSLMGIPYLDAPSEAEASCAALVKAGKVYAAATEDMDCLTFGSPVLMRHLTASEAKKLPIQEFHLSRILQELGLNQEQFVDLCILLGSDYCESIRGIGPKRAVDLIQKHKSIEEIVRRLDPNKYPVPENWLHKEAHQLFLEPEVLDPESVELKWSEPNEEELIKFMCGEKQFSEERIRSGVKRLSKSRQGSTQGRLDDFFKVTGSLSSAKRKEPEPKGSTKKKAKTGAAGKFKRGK

For the compound `COc1ccc(-c2ccc3ncnc(NCc4cccs4)c3c2)cc1OC`, in assay [1], the Potency was 37.9 µM (active). Further, the Potency result in assay [2] was “inactive”.

On to `Cc1ccc(CNc2ccccc2C(=O)Nc2nc(-c3ccccc3)cs2)cc1`, for which, in assay [3], the Potency is 21.7 µM (active). Also, the Potency entry in [2] is “inactive”.

Turning to `N[C@@H](Cc1ccc(OS(=O)(=O)c2cccnc2)cc1)C(=O)N1CCN(c2ccccc2)CC1`, the remaining parasite growth % (stronger effect = lower value) in [4] worked out at 41.2%. The remaining proliferation (% of control), lower = more inhibition in assay [5] was 27.8%. Also, in assay [2], the Potency result is “inactive”.

Turning to `COc1cc2c(cc1OC)[C@H](C)N(CC1C(=O)O[C@@H]3C[C@@]4(C)CCC[C@H](C)[C@@]45OC5[C@H]13)CC2` (stereo partly specified), in [6], the Potency was 35.5 µM (active).

As to `CC(C)(C)c1cc(O)c(CN)c(C(C)(C)C)c1`, the remaining parasite growth % (stronger effect = lower value) in assay [4] was -0.824%. In [5], the remaining proliferation (% of control), lower = more inhibition was -0.148%. Further, the parasite growth, % of DMSO control in assay [7] was found to be 6.1%. This compound also yielded a parasite growth remaining, % of DMSO control (lower = more inhibition) in assay [8] of 7.28%. Moreover, the parasite growth, % of control (lower = inhibition) in assay [9] is 19.6%. Moreover, the growth, % of control in assay [10] was found to be 4.33%. In assay [2], the Potency entry is “inactive”.

Consider `CCC1CCC(C(=O)Nc2ccc(S(=O)(=O)Nc3nccs3)cc2)CC1` (stereo unspecified), for which the Potency in [3] was 27.3 µM (active). Also, the Potency entry in assay [2] was “inactive”.

In the case of `COc1ccc(C2Nc3ccccc3C(=O)N2c2ccccc2)cc1COc1ccc(NC(C)=O)cc1` (stereo unspecified), the Potency result in assay [6] was “inactive”.

As for `Cc1ccc(S(=O)(=O)Nc2cccc(C(=O)Nc3nc(-c4ccccc4)cs3)c2)cc1`, in assay [3], the Potency is 3.43 µM (active). Also, the Potency result in assay [2] was “inactive”.

For `O=C([C@@H](Cc1ccc(O[S+](=O)([O-])c2cccnc2)cc1)N[S+](=O)([O-])c1cccc2cccnc12)N1CCN(c2ccccc2)CC1`, the remaining parasite growth % (stronger effect = lower value) in assay [4] is -1.01%. Further, the remaining proliferation (% of control), lower = more inhibition in [5] turned out to be 0.336%. In assay [2], the Potency result is “inactive”.

Regarding `O=C(Nc1ccc(S(=O)(=O)Nc2nccs2)cc1)[C@@H]1CC[C@H](C(=O)c2ccccc2)C1`, in assay [3], the Potency is 24.3 µM (active). Also, in assay [2], the Potency entry is “inactive”.

`COc1cc(OC)cc(C(=O)N2CCN(Cc3ccccc3C(F)(F)F)CC2)c1`: the Potency entry in assay [6] and in assay [11] was “inactive” each time.

In assay [7], `O=C(Nc1ccc(-c2ccccc2)cc1)[C@H](Cc1ccc(O[S+](=O)([O-])c2cccc3cnccc23)cc1)N[S+](=O)([O-])c1cccc2cnccc12` had a parasite growth, % of DMSO control of 5.02%. This compound registered a parasite growth remaining, % of DMSO control (lower = more inhibition) in assay [8] of 10.4%. The compound further displayed a parasite growth, % of control (lower = inhibition) in [9] of 17.5%. Moreover, the growth, % of control in [10] came to 6.38%. For the same compound, in [2], the Potency result is “inactive”.

For the compound `CNC1CCC(N(Cc2ccc(OC)c(-c3ccc(C#N)cc3)c2)C(=O)c2sc3ccccc3c2Cl)CC1` (stereo unspecified), the remaining parasite growth % (stronger effect = lower value) in assay [4] is -1.61%. Moreover, the remaining proliferation (% of control), lower = more inhibition in assay [5] was -1.57%. In addition, in assay [2], the Potency result is “inactive”.

Turning to `Cc1ccc(S(=O)(=O)N(C)c2ccccc2C(=O)Nc2nc(-c3ccccc3)cs2)cc1`, the Potency in assay [3] was 6.11 µM (active). Also, the Potency result in assay [2] was “inactive”.

`N[C@@H](Cc1ccc(O[S+](=O)([O-])c2cccc3cnccc23)cc1)C(=O)N1CCN(c2ccccc2)CC1`: in assay [4], the remaining parasite growth % (stronger effect = lower value) was -0.448%. The remaining proliferation (% of control), lower = more inhibition in [5] is 1.2%. Moreover, the Potency entry in [2] was “inactive”.

Consider `O=C(Nc1nc(-c2ccccc2)cs1)c1ccccc1`, for which, in assay [3], the Potency was 24.3 µM (active). Further, the Potency entry in assay [2] was “inactive”.

Consider `O=C([C@H](Cc1ccc(O[S+](=O)([O-])c2cccc3cccnc23)cc1)N[S+](=O)([O-])c1cccnc1)N1CCN(c2ccccc2)CC1`, for which the remaining parasite growth % (stronger effect = lower value) in [4] is -0.283%. Further, the remaining proliferation (% of control), lower = more inhibition in assay [5] is -0.167%. Also, the Potency result in assay [2] was “inactive”.

On to `C1CCC[C@H]2CCCN3CC[C@H](CCCCCC[C@@H]4CCCN5CC[C@H](CC1)OC45)OC23`, for which, in assay [6], the activity change, negative = inhibition is 16.2% [at 9.46 µM] (inactive).

Regarding `CC(C)(C)OC(=O)N[C@@H](Cc1ccc(O[S+](=O)([O-])c2cccc3cnccc23)cc1)C(=O)N1CCN(c2ccccc2)CC1`, the remaining parasite growth % (stronger effect = lower value) in assay [4] was -1.52%. Also, in [5], the remaining proliferation (% of control), lower = more inhibition is -0.489%. The Potency entry in [2] was “inactive”.

Take `O=C([C@H](Cc1ccc(O[S+](=O)([O-])c2cccc3cnccc23)cc1)N[S+](=O)([O-])c1cccc2cnccc12)N1CCN(Cc2ccccc2)CC1`: the parasite growth, % of DMSO control in assay [7] was 4.76%. Also, the parasite growth remaining, % of DMSO control (lower = more inhibition) in assay [8] was determined as 6.64%. For the same compound, in [9], the parasite growth, % of control (lower = inhibition) worked out at 19.3%. The compound further returned a growth, % of control in [10] of 5.19%. Besides, the Potency entry in assay [2] is “inactive”.

For `O=C(c1ccccc1)N1CCN(Cc2cccc(Oc3ccccc3)c2)CC1`, the Potency entry in assay [6] is “inactive”.

On to `O=C([C@H](Cc1ccc(O[S+](=O)([O-])c2cccnc2)cc1)N[S+](=O)([O-])c1cccc2cnccc12)N1CCN(c2ccccc2)CC1`, for which the remaining parasite growth % (stronger effect = lower value) in [4] was found to be 0.0541%. Also, the remaining proliferation (% of control), lower = more inhibition in [5] stood at 0.563%. Besides, the Potency result in assay [2] is “inactive”.

Take `Cc1ccc(C(=O)N/C(=C\c2cccs2)c2nc3ccccc3[nH]2)cc1`: the Potency entry in [6] and in assay [11] was “inactive” each time. In addition, the max response in assay [12] is 8.84% (inactive).

Take `COc1cc(CN2CCN(C(=O)c3ccc(-c4ccccc4)cc3)CC2)cc(OC)c1OC`: the Potency entry in assay [6] and in assay [11] was “inactive” each time.

On to `COC(=O)[C@H](Cc1ccc(O[S+](=O)([O-])c2cccc3cnccc23)cc1)N(C)[S+](=O)([O-])c1ccc2cnccc2c1`, for which the remaining parasite growth % (stronger effect = lower value) in assay [4] was -0.184%. Also, the remaining proliferation (% of control), lower = more inhibition in assay [5] stood at 0.837%. In addition, in assay [2], the Potency entry is “inactive”.
